What all share (test): NCI-60 one-dose screen, 48 h (100 = growth as untreated, 0 = no growth, -100 = all killed)
Holding throughout (conditions): 10 µM unless noted

Test [1] concerns NCI-H23 lung.
For test [2], the system named is NCI-H226 lung.
For test [3], the system named is NCI-H322M lung.
Test [4] deals with HOP-62 NSCLC.
Test [5] has as its system NCI-H460 lung.
The subject of test [6] is HOP-92 NSCLC.
For test [7], the system named is NCI-H522 lung.
Test [8] concerns A549/ATCC NSCLC.
Test [9] relates to 786-0 renal.
Test [10] deals with COLO 205 colon.
Test [11] concerns DU-145 prostate.
For test [12], the system named is K-562 leukemia.
The test system of test [13] is MALME-3M melanoma.
The subject of test [14] is MDA-MB-231 breast.
The test system of test [15] is RXF 393 renal.
Test [16] has as its system SF-268 CNS.
Test [17] concerns SF-295 CNS.
The subject of test [18] is SF-539 CNS.
For test [19], the system named is UACC-257 melanoma.
The subject of test [20] is M14 melanoma.

These results are taken from PubChem BioAssay (NCI).

The panel holds about 83,000 compounds, 20% with a hit somewhere; the sample as a whole holds those more often.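 In brief: 96-well plates, 48 h treatment, single concentration, percent growth endpoint.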 Values without a mark were called inactive. The source made the active and inactive calls. How the source made its calls: active means growth percent below 10; inactive means the rest.

For the molecule `C=C(C)[C@@H]1CC[C@]2(C)[C@H](CC=C3[C@@H]4CC(C)(C)CC[C@]4(C=O)CC[C@]32C)[C@@]1(C)CCCN`, the growth in [1] is 86.4%; in test [2], 85.5%; in [3], 86.5%; in test [4], 88.9%; in test [5], 86.3%; in [6] it was 62%. The growth in test [7] was 91.8%; in [8], 77.6%; in test [9], 90.4%; in test [10], -62.3% (active); in test [11], 93.3%; in test [12], 1.54% (active). Also, the growth in [13] is 68.8%; in test [14], 75.2%; in test [15], 67.1%; in test [16], 83.2%; in test [17], 93.2%; in test [18] it was 89.3%. For the same molecule, the growth in test [19] is 81%; in test [20], 63.9%.
As for `NC1=NN(c2ccccc2)C(=O)/C1=C/c1ccc(Cl)cc1`, the growth is 98% in [1]; 99.2% in test [2]; 97.8% in [3]; 95.3% in test [4]; 99.1% in [5]; 91.6% in test [6]. Further, the growth in [7] was 90.6%; in test [8], 98.5%; in test [9] it was 94.4%; in [10] it was 95.7%; in [11], 107%; in [12], 102%. Besides, the growth is 92.4% in test [13]; -99% (active) in test [14]; 107% in test [15]; 102% in test [16]; 113% in test [17]; 111% in [18]. The values for the growth in test [19] and in [20] were 97.3% and 97.2%, respectively.
As to `CN1CCN(c2nc(-c3csc(-c4cccs4)n3)cc3ccccc23)CC1`, the growth in test [1] was 79.1%; in test [2], 94.5%; in test [3] it was 81%; in [4], 68.3%; in [5], -25.6% (active); in test [6] it was 23%. Further, the growth in test [7] was 70.7%; in [8], 47.9%; in test [9], 48.1%; in test [10] it was -51.1% (active); in [11], 55.8%; in [12], -35.9% (active). In addition, the growth in test [13] was 70.4%; in test [14], 41.6%; in test [15], 40.3%; in test [16] it was 49.6%; in test [17], 83%; in test [18], 86.7%. The growth in [19] is 21.6%; in [20] it was -44.9% (active).
As for `Cc1ccc(-c2nc([P+](c3ccccc3)(c3ccccc3)c3ccccc3)c(N3CCOCC3)o2)cc1`, the growth in test [1] is -9.72% (active); in [2] it was -2.72% (active); in test [3] it was 7.88% (active); in test [4], -41.5% (active); in [5], 3.34% (active); in test [6], -28.7% (active). Further, the growth was 0.415% (active) in test [7]; 9.89% (active) in [8]; 15.9% in test [9]; -70% (active) in test [10]; 12.9% in test [11]; 4.64% (active) in [12]. The growth in test [13] is -18.8% (active); in test [14], -0.628% (active); in test [15], -1.34% (active); in [16], 12.5%; in test [17], -10.3% (active); in [18], 19.3%. The growth in [19] was -4.98% (active); in test [20], 0.413% (active).
Consider `C=C(C)[C@@H]1CC[C@]2(C)CC[C@]3(C)[C@H](CC[C@@H]4[C@@]5(C)CCCNC(C)(C)[C@@H]5CC[C@]43C)[C@@H]12`, for which the growth in [1] is 94.1%; in test [2] it was 96.5%; in test [3], 99.5%; in test [4] it was 101%; in [5] it was 48.4%; in test [6] it was 76.6%. The growth in test [7] is 106%; in [8] it was 51.3%; in [9] it was 102%; in test [10], 8.77% (active); in test [11], 75.6%; in [12] it was 4.15% (active). For the same molecule, the growth in test [13] is 88.9%; in test [14], 96.7%; in [15], 88.4%; in [16] it was 104%; in test [17], 106%; in [18], 98.2%. Also, the results for the growth in test [19] and in test [20] were 107% and 79.6%, respectively.
In the case of `c1csc(-c2nc(-c3cc4ccccc4c(N4CCOCC4)n3)cs2)c1`, the growth in [1] was 87.8%; in [2] it was 107%; in test [3], 94.1%; in test [4], 97.6%; in test [5], 100%; in test [6], 116%. For the same molecule, the growth in test [7] was 93.8%; in test [8], 95.6%; in test [9], 96.9%; in test [10], 20.5%; in test [11], 113%; in test [12] it was 102%. The growth in test [13] was 0.576% (active); in [14], 88.7%; in test [15] it was 111%; in test [16], 91.6%; in [17] it was 101%; in test [18], 103%. Moreover, the growth in test [19] was 17.3%; in test [20] it was 49.1%.
With `Cc1cc2nc3c4cc(N)ccc4n(CCN(C)C)c3nc2cc1C`, the growth was 6.58% (active) in test [1]; 1.78% (active) in test [2]; 7.13% (active) in [3]; 19% in [4]; 0.661% (active) in test [5]; 37.6% in test [6]. For the same molecule, the growth was 13.2% in [7]; 5.34% (active) in test [8]; 26.2% in test [9]; -18.5% (active) in test [10]; 12.6% in [11]; 5.75% (active) in [12]. Moreover, the growth was -16.6% (active) in [13]; 7.84% (active) in test [14]; 15.3% in [15]; 29.7% in test [16]; 1.26% (active) in test [17]; 10.5% in test [18]. Also, the figures for the growth in test [19] and in [20] were 11.9% and 7.08% (active), respectively.
For the molecule `Nc1ccc(Cl)cn1`, the growth is 97.7% in test [1]; 95% in test [2]; 104% in [3]; 95% in [4]; 105% in test [5]; 87% in test [6]. Moreover, the growth in test [7] is 82.9%; in [8] it was 87.7%; in test [9] it was 106%; in [10], 108%; in test [11], 106%; in test [12], 107%. In addition, the growth was 99.7% in [13]; 101% in [14]; 113% in test [15]; 100% in test [16]; 97.3% in [17]; 96.4% in [18]. Also, the growth in test [20] was 105%.
Consider `Clc1ccc(Cn2cc(-c3nc4ccc(Br)nc4n3Cc3ccc(Cl)cc3)c3cccnc32)cc1`, for which the growth is 65.9% in [1]; 77.7% in test [2]; 81.1% in test [3]; 82.7% in test [4]; 97.4% in [5]; 65.4% in test [6]. Moreover, the growth in test [7] was 70%; in test [8] it was 95.9%; in [9], 90.5%; in [10] it was 94.5%; in test [11] it was 105%; in [12], 78.9%. The growth in test [13] is 92.4%; in test [14], 53.1%; in test [15] it was 83%; in [16], 89.2%; in [17] it was 83.9%; in test [18] it was 86%. Further, the growth in test [20] is 89.8%.
As to `Cc1oc(-c2ccccc2Cl)cc1C(=O)Nc1ccc(S(N)(=O)=O)cc1`, the growth in [1] is 96.4%; in test [2], 96.1%; in [3], 102%; in test [4] it was 105%; in test [5], 107%; in test [6], 107%. Also, the growth is 97.3% in test [7]; 105% in test [8]; 103% in test [9]; 116% in test [10]; 104% in test [11]; 96.3% in test [12]. Besides, the growth in [13] was 98.6%; in [14], 93.3%; in [15] it was 111%; in [16], 104%; in [17], 104%; in test [18], 95.4%. Further, the growth in test [19] was 95%; in test [20], 93.8%.
`C[C@@H](C(=O)O)c1ccc2c3cc(Cl)ccc3n(Cc3cc(=O)oc4ccc(Cl)cc34)c2c1`: the growth is 95.6% in test [1]; 103% in test [2]; 86.3% in [3]; 103% in test [4]; 111% in test [5]; 108% in test [6]. The growth in test [7] was 90.7%; in test [8], 102%; in [9], 95.9%; in [10], 113%; in test [11], 103%; in test [12], 98.2%. The growth in test [13] was 89.5%; in [14], 106%; in [15], 116%; in [16] it was 93.4%; in test [17], 103%; in test [18] it was 102%. Also, the growth is 104% in test [19] and 100% in [20].
Regarding `COc1ccc(C2NC(=O)Nc3ccccc32)c(OC)c1` (stereo not given), the growth in [1] was 102%; in test [2], 89.7%; in test [3] it was 96.6%; in [4], 98.5%; in [5], 101%; in test [6], 86.7%. For the same molecule, the growth in test [7] is 91.6%; in [8], 98.4%; in [9], 103%; in test [10], 112%; in [11], 112%; in test [12] it was 93.7%. Also, the growth in [13] is 85.6%; in test [14], 94.7%; in test [15], 110%; in test [16] it was 100%; in test [17] it was 94.2%; in test [18], 93.8%. Moreover, the growth in test [20] is 95.6%.
Consider `NCCNc1nc(-c2ccccc2)nc2nc(-c3ccccc3)oc12`, for which the growth was 90.6% in test [1]; 86.1% in test [2]; 104% in test [3]; 85.6% in test [4]; 98.4% in [5]; 55.1% in [6]. The growth is 105% in [7]; 93.6% in test [8]; 81% in test [9]; 87.4% in [10]; 98.2% in test [11]; 24.2% in test [12]. The growth is 102% in test [13]; 92.8% in [14]; 85.9% in test [15]; 73.3% in test [16]; 101% in [17]; 90.4% in test [18]. For the same molecule, the growth in [19] was 111%; in [20], 97.8%.
As to `COc1cccc(-c2nn(-c3ccccc3)cc2-c2ccnc(NCCCNS(=O)(=O)c3ccc(Br)cc3)c2)c1`, the growth in test [1] is 52.9%; in test [2], 51.9%; in test [3], 74.4%; in test [4] it was 81%; in test [5], 44.3%; in test [6] it was 34.6%. Moreover, the growth in test [7] is 54.4%; in test [8], 47.7%; in test [9], 46.4%; in test [10], 20.8%; in test [11], 72.6%; in test [12], 19.1%. Moreover, the growth in test [13] was 71.9%; in test [14], 42.4%; in test [15], 44.7%; in test [16], 55.2%; in [17], 37.7%; in test [18] it was 76.3%. Besides, the growth in [20] is 47.4%.
Consider `COc1cccc(-c2nn(-c3ccccc3)cc2-c2ccnc(NCCCN)c2)c1`, for which the growth in test [1] is 60%; in [2], 78.7%; in [3], 78.5%; in test [4], 47.9%; in test [5] it was 27.9%; in test [6] it was 32.3%. The growth in test [7] is 83.4%; in test [8], 68%; in [9], 52.1%; in [10] it was 26.1%; in test [11], 75.6%; in test [12] it was 16.8%. Further, the growth in test [13] is 70.2%; in test [14], 33.7%; in test [15], 51.5%; in test [16], 64%; in test [17] it was 44.7%; in test [18], 49.8%. In addition, the growth in test [20] is 26.1%.
